This passage reports Potency and outcome results from PubChem BioAssay (Tox21).

The nature of assay [1]: Nuclear factor erythroid 2-related factor 2/antioxidant responsive element (Nrf2/ARE) small molecule agonists: qHTS cell viability counter screen in human keratinocytes (AID 1919968; active = well fitted curve in the direction sought with a large enough effect in the repeat runs; an effect the other way counts as inactive or inconclusive; note: nearly all actives have a fitted effect of over 55% in size). The gist of the method:
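Stably transfected HaCaT (KeratinoSens), 1,500/well. Test agents in DMSO were applied for 23 h, 37 C/5% CO2. CellTiter-Fluor was incubated 1 h before the fluorescence read.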
Background: In qHTS, concentration-response curves come from the screen itself.

The nature of assay [2]: Nuclear factor erythroid 2-related factor 2/antioxidant responsive element (Nrf2/ARE) small molecule agonists: luciferase reporter gene qHTS assay in human keratinocytes (AID 1919969). Note: nearly all actives have a fitted effect of over 35% in size. Note: potency is the fitted concentration of half-maximal effect.
The target in assay [3] is Gonadotropin-releasing hormone receptor (Homo sapiens) (UniProt P30968). Kind of assay: Human gonadotropin-releasing hormone receptor (GnRHR) small molecule agonists, calcium flux assay in GnRHR-HEK293 cells (AID 1920063). Note: nearly all actives have a fitted effect of over 35% in size. A digest of the protocol:
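Stable human GnRHR HEK293 line. 18 h plating, then calcium dye for 1 h at 37 C. Agonist-mode compound addition from DMSO stocks; fluorescence monitored 3 min.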

The target of assay [4] is KiSS-1 receptor (Homo sapiens) (UniProt Q969F8). The assay is described as follows: Human kisspeptin (KISS1R) small molecule agonists, calcium flux assay in KISS1R-HEK293 cells (AID 1920064; active = well fitted curve in the direction sought with a large enough effect in the repeat runs; an effect the other way counts as inactive or inconclusive). A digest of the protocol:
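After overnight (18 h) culture at 37 C/5% CO2, human KISS1R-HEK293 cells received calcium dye for 1 h, then test compound; emission at 540 nm (excitation 480 nm) was tracked for 3 min.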
On the technique in general: Calcium assays in cells follow changes in intracellular calcium, usually with a dye or a luminescent sensor.

The nature of assay [5]: G protein-coupled receptor (GPCR) small molecule agonists, calcium flux assay: HEK293 wild type cell line counter screen (AID 1920065). The gist of the method: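 Following 18 h incubation at 37 C/5% CO2, plates got calcium dye for 1 h; compounds, ATP or DMSO were then pinned in and fluorescence followed kinetically (480/540 nm).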
Assay [6] is described as follows: p53 small molecule agonists, cell-based qHTS assay with rat liver microsomes (AID 1963578). A digest of the protocol:
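Quantitative HTS of the Tox21 10K library: p53RE-bla cells, rat liver microsomes plus NADPH at 0.5 mg/mL final each, 16 h at 37 C, beta-lactamase fluorescence detection.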

A short description of assay [7]: p53 small molecule agonists, cell-based qHTS assay with human liver microsomes: qHTS cell viability counter screen (AID 1963579). Note: nearly all actives have a fitted effect of over 45% in size. The gist of the method:
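Viability of p53RE-bla cells is measured as CellTiter-Glo luminescence following a 16 h, 37 C incubation with compound, liver microsomes from human donors and NADPH.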

Assay [8] can be described thus: p53 small molecule agonists, cell-based qHTS assay with rat liver microsomes: qHTS cell viability counter screen (AID 1963580). Note: nearly all actives have a fitted effect of over 45% in size. The gist of the method:
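After the beta-lactamase ratio was read, CellTiter-Glo was added to the same wells and luminescence measured at 30 min; cells had been treated 16 h at 37 C with compounds, rat liver microsomes and NADPH (0.5 mg/mL final each).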

Assay [9] can be described thus: p53 small molecule agonists, cell-based qHTS assay: qHTS cell viability counter screen (AID 1963581). Note: nearly all actives have a fitted effect of over 45% in size. The gist of the method:
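qHTS counter screen: 16 h compound exposure at 37 C of p53RE-bla HCT-116 cells (4,000 per well, seeded 5 h prior), cell viability by ATP luminescence.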

The nature of assay [10]: p53 small molecule agonists, cell-based qHTS assay (AID 1963582; active = well fitted activation curve with a large enough effect in the signal ratio in the repeat runs, not every such curve was filed as active; the % refers to the signal ratio). A digest of the protocol: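 Measured: fluorescence from cleaved LiveBLAzer substrate. System: p53RE-bla cells, 16 h compound treatment at 37 C, 2 h substrate step at room temperature.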
Assay [11] deals with 5-hydroxytryptamine receptor 2A (Homo sapiens) (UniProt P28223). The assay is described as follows: 5-hydroxytryptamine receptor 2A (HTR2A) small molecule antagonists, cell-based qHTS assay (AID 1963586). Note: nearly all actives have a fitted effect of over 45% in size. A digest of the protocol:
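CHO cells stably expressing human HTR2A were plated for 18 h at 37 C, then loaded with calcium dye for 1 h. Compounds were preincubated 5 min at room temperature before DOI (4 nM solution) was added. Kinetic fluorescence was read for 3 min.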

For assay [12] the target is unchanged. Kind of assay: 5-hydroxytryptamine receptor 2A (HTR2A) small molecule agonists, cell-based qHTS assay (AID 1963587). Note: nearly all actives have a fitted effect of over 30% in size. A digest of the protocol: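 CHO cells stably expressing human HTR2A, plated 18 h, loaded with calcium dye 1 h at 37 C. Agonist mode: compounds added and intracellular calcium fluorescence recorded kinetically for 2 min at 1 sec intervals.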

Assay [13] deals with Muscarinic acetylcholine receptor M1 (Homo sapiens) (UniProt P11229). The assay is described as follows: Cholinergic receptor muscarinic 1 (CHRM1) small molecule antagonists, cell-based qHTS assay (AID 1963588). Note: nearly all actives have a fitted effect of over 40% in size. The gist of the method: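 Compounds were tested at 15 concentrations in three independent runs. Dye-loaded CHRM1-CHO cells were exposed 5 min at room temperature before stimulation by acetylcholine added at 50nM. Intracellular calcium was read kinetically on FDSS for 3 min.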

Assay [14] shares this target. Kind of assay: Cholinergic receptor muscarinic 1 (CHRM1) small molecule agonists, cell-based qHTS assay (AID 1963589). Note: nearly all actives have a fitted effect of over 35% in size. The gist of the method: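 Kinetic fluorescence (1 s intervals) of calcium-sensitive dye in human M1 CHO cells after compound addition; cells pre-incubated 18 h at 37 C/5% CO2 and dye-loaded 1 h.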
For assay [15], the target named is Beta-2 adrenergic receptor (Homo sapiens) (UniProt P07550). The assay is described as follows: Adrenergic beta2 receptor (ADRB2) small molecule antagonists, cell-based qHTS assay (AID 1963592). Note: series mostly up to about 92 µM; nearly all actives have a fitted effect of over 50% in size. A digest of the protocol: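 Assay format: CHO-ADRB2 cells, 18-20hr seeding at 37C/5% CO2, then compound plus 1nM isoproterenol agonist mix for 0.5hr RT. Homogeneous time-resolved fluorescence cAMP detection after 1hr, expressed as 665/615 nm ratio.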

Assay [16] addresses D(2) dopamine receptor (Homo sapiens) (UniProt P14416). Kind of assay: Dopamine D2 receptor (DRD2) small molecule antagonists, cell-based qHTS assay (AID 1963595; active = well fitted inhibition curve with a large enough effect in the signal ratio in the repeat runs, with a control signal flat; the % refers to the signal ratio). A digest of the protocol:
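HTRF cAMP read-out at 665 and 620 nm emission (340 nm excitation). Antagonist mode: compounds were tested against 12 nM quinpirole in DRD2-HEK293 cells, with 200 nM NKH477 raising cAMP and 0.1 mM Ro20-1724 blocking its breakdown.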

Assay [17] in a line: p53 small molecule agonists, cell-based qHTS assay with human liver microsomes (AID 1963577).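 Note: p53 response element beta-lactamase reporter cells with liver microsomes plus NADPH.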 A digest of the protocol:
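HLM-supplemented p53RE-bla reporter assay: 16 h compound exposure at 37 C, microsomes and NADPH each 0.5 mg/mL final, read by fluorescence intensity.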

Assay [18] can be described thus: cAMP Responsive Elements (CRE) small molecule antagonists, cell-based qHTS assay (AID 1963591; active = well fitted inhibition curve with a large enough effect in the signal ratio in the repeat runs, not every such curve was filed as active; the % refers to the signal ratio). A digest of the protocol:
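Reporter line CRE-bla HEK 293T in dialyzed-FBS DMEM; cells preincubated 18 h, treated 3 h with compound plus NKH477 (0.25 uM final); LiveBLAzer FRET, 2 h RT.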

For assay [19], the target named is D(2) dopamine receptor (Homo sapiens) (UniProt P14416). Kind of assay: Dopamine D2 receptor (DRD2) small molecule agonists, cell-based qHTS assay (AID 1963594). Note: nearly all actives have a fitted effect of over 35% in size. A digest of the protocol: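 HEK293 cells stably expressing human DRD2, pre-treated with PDE inhibitor Ro20-1724 (0.1 mM final) and compound 10 min at room temperature, then stimulated with NKH477 (200nM […]) for 30 min. cAMP read by HTRF (665/620 nm).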

Assay [20] in a line: cAMP Responsive Elements (CRE) small molecule agonists, cell-based qHTS assay (AID 1963590). The gist of the method: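 Test agents in DMSO were incubated 3 h at 37 C/5% CO2 with CRE-bla HEK 293T cells seeded 18 h earlier; LiveBLAzer B/G FRET substrate was added and read after 2 h at room temperature.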

Unmarked numbers belong to inactive results. Inconclusive results are not listed. The source made the active and inactive calls. Unless noted, calls come from the whole dose curve.

Sequence of D(2) dopamine receptor (Homo sapiens) (P14416 whole entry, looked up): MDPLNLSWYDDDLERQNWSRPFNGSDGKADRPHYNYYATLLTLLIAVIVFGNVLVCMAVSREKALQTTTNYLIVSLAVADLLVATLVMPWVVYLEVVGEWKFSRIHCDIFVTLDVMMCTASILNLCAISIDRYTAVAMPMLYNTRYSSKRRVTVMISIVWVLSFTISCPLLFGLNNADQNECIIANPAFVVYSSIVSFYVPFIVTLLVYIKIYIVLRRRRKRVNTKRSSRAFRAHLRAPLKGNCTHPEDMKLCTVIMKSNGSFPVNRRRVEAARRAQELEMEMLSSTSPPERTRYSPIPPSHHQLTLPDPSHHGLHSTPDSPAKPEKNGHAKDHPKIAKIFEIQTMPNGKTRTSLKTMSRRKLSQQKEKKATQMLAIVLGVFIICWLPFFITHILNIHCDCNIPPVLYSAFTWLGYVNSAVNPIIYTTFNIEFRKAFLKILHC
Sequence of Muscarinic acetylcholine receptor M1 (Homo sapiens) (P11229 whole entry, looked up): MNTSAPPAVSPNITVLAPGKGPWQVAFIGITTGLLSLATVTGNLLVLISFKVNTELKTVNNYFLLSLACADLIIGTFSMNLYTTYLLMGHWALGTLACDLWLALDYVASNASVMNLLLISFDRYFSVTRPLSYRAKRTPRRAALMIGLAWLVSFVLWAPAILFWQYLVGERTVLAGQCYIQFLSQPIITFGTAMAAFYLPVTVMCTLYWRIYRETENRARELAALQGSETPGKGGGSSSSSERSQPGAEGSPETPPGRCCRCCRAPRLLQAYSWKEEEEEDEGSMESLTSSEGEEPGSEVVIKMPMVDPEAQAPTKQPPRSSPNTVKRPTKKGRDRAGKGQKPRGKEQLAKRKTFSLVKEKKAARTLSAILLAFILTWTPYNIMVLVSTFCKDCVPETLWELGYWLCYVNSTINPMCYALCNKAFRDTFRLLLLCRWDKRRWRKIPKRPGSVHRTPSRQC
Sequence of 5-hydroxytryptamine receptor 2A (Homo sapiens) (P28223 whole entry, looked up): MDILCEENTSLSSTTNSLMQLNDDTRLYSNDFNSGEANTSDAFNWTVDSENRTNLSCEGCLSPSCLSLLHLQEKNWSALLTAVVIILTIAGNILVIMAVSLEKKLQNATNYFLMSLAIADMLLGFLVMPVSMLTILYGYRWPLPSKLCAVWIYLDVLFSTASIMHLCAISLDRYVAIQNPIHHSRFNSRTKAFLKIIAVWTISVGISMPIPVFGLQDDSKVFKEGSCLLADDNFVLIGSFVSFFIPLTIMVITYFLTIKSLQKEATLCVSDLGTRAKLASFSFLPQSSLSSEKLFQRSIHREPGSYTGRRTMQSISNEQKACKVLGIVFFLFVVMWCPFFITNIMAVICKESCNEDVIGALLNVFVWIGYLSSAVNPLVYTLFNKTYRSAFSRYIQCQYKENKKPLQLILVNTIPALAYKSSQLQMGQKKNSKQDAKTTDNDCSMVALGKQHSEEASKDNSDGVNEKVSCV
Sequence of KiSS-1 receptor (Homo sapiens) (Q969F8 whole entry, looked up): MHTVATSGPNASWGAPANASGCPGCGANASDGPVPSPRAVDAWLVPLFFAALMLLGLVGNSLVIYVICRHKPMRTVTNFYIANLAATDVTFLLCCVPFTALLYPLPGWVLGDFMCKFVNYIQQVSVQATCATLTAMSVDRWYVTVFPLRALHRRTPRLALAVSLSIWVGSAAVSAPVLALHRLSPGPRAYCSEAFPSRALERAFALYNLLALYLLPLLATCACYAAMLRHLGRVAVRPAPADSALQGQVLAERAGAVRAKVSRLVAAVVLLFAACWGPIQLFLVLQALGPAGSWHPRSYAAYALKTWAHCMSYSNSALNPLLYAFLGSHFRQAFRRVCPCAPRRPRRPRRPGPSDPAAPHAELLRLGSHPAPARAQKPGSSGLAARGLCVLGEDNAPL
Sequence of Beta-2 adrenergic receptor (Homo sapiens) (P07550 whole entry, looked up): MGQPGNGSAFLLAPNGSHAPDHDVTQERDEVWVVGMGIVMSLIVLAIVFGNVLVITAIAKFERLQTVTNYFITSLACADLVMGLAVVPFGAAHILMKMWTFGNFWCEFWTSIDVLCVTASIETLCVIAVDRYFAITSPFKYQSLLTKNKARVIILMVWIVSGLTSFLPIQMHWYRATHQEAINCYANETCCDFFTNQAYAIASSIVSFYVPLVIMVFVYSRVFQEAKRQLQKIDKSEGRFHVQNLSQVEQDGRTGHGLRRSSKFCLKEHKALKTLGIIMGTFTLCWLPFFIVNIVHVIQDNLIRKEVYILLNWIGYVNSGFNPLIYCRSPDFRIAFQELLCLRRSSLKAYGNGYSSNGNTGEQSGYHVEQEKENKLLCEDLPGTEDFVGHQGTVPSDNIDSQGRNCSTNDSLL
Sequence of Gonadotropin-releasing hormone receptor (Homo sapiens) (P30968 whole entry, looked up): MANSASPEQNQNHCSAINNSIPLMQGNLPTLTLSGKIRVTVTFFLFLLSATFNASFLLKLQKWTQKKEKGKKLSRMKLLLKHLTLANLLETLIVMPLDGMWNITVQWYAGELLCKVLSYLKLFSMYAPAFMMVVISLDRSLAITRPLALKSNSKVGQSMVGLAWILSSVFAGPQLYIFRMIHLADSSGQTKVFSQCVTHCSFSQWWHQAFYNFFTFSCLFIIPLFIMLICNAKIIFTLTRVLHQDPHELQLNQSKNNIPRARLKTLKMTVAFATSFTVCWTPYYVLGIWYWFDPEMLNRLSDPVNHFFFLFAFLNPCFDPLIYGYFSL

As for `CC(C)CC(=O)C1C(=O)c2ccccc2C1=O`, the Potency result in assay [1], in assay [2], in assay [3], in assay [6], in assay [7] and in assay [8] was “inactive” in each case. The Potency result in assay [9], in assay [10], in assay [11], in assay [12], in assay [13] and in [14] was “inactive” each time. In addition, the Potency entry in assay [15] and in assay [16] was “inactive” throughout. For the same compound, the result in [4] and in assay [5] was inactive.
For `CCCCCc1ccc(N)cc1`, the Potency entry in [1], in assay [2], in assay [3], in assay [17], in [8] and in assay [9] was “inactive” throughout. The Potency result in assay [10], in assay [13], in [14], in assay [18], in [19] and in assay [16] was “inactive” each time. Further, the result in [4] and in [5] was inactive.
On to `O=C1C=CCCC1`, for which the Potency entry in assay [1], in assay [2], in assay [3], in assay [6], in assay [7] and in [8] was “inactive” throughout. In addition, the Potency result in assay [10], in assay [11], in assay [12], in assay [13], in [14] and in assay [20] was “inactive” in each case. Besides, the Potency entry in [18], in assay [15], in assay [19] and in assay [16] was “inactive” throughout. The outcome in assay [4] and in assay [5] was inactive.
As for `N#CCc1ccc(Cl)cc1Cl`, the Potency entry in assay [1], in assay [2], in assay [3], in assay [6], in assay [7] and in [8] was “inactive” each time. The Potency entry in assay [9], in assay [11], in assay [12], in assay [13], in [14] and in assay [20] was “inactive” in each case. Further, the Potency result in assay [18], in [15] and in assay [16] was “inactive” throughout. The outcome in assay [4] and in [5] was inactive.
In the case of `COc1ccc(C(=O)Nc2ccccc2)cc1[N+](=O)[O-]`, the Potency entry in [1], in [2], in [3], in assay [6], in [7] and in [8] was “inactive” throughout. For the same compound, the Potency result in [9], in assay [10], in assay [12], in [13], in assay [14] and in assay [15] was “inactive” each time. Further, the Potency result in assay [19] and in assay [16] was “inactive” throughout. The result in assay [4] and in assay [5] was inactive.
As to `CN(C)c1ccc(CCO)cc1`, the Potency result in [1], in assay [3], in [6], in [7], in assay [8] and in [10] was “inactive” throughout. Also, the Potency entry in [11], in [12], in assay [13], in [14] and in assay [16] was “inactive” each time. The Potency in [2] is 27.1 µM (active). In addition, the result in assay [4] and in [5] was inactive.
With `O=C(NCCO[N+](=O)[O-])c1cccnc1`, the Potency entry in assay [1], in assay [2], in assay [3], in assay [6], in assay [7] and in assay [8] was “inactive” each time. Moreover, the Potency entry in [9], in assay [10], in assay [11], in [13], in assay [14] and in assay [20] was “inactive” each time. Further, the Potency entry in assay [18], in [15], in assay [19] and in assay [16] was “inactive” in each case. Moreover, the outcome in [4] and in [5] was inactive.
